# According to PubChem BioAssay (NCATS):
# A number with no mark means an inactive call. Records with an inconclusive call do not appear. A call without a number means that no potency is given here. Activity calls are given as the source filed them. Calls follow the shape of the dose curve; as a rule, active = well fitted curve in the direction sought with a large enough effect; inconclusive = small, poorly fitted or top-dose-only effect, or another doubt; inactive = no such curve, though single readings can be large; an effect the other way counts as inactive or inconclusive.
# How the values were obtained:
# [1] = test system: Zika virus NS2B-NS3 protease (linked construct); assay: Primary screen NINDS Rhodamine qHTS for Zika virus inhibitors (AID 1347160); also: nearly all actives have a fitted effect of over 55% in size; also: potency is read from the fitted curve at half-maximal effect
# Procedure, shortened: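 Single-chain NS2B-NS3 protease, 25 nM, pH 8.0; compounds preincubated 15 min. Activity: Rhodamine110 release from 1.5 microM substrate over 15 min, room temperature, data fitted to 4-parameter Hill.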
# [2] = HPAF-II Cancer Cell Toxicity qHTS against the NCATS CANVASS Library (AID 1347346); also: series mostly up to about 38 µM; nearly all actives have a fitted effect of over 55% in size
# Procedure, shortened: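 1000 HPAF-II cells/well; 4 h pre-incubation; 11-pnt compound titration; 72 h, 37 degrees C/5% CO2; CellTiter-Glo, 15 min RT; luminescence read.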
# [3] = U-118MG Cancer Cell Toxicity qHTS against the NCATS CANVASS Library (AID 1347351)
# Procedure, shortened: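 Step one: seed 1000 cells per well. Step two: incubate 4 h. Step three: add test compounds in 11 concentrations. Step four: culture 72 h, then add CellTiter-Glo and record luminescence after 15min.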
# [4] = COV-362 Cancer Cell Toxicity qHTS against the NCATS CANVASS Library (AID 1347352); also: series mostly up to about 38 µM
# Procedure, shortened: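 1000 cells/well, 4 h pre-incubation 37 °C/5% CO2; 11-pnt titration; 72 h; CellTiter-Glo 15 min RT, luminescence.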
# [5] = HPAF-II 24hr Apoptosis Induction qHTS against the NCATS CANVASS Library (AID 1347356)
# Procedure, shortened: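 500 HPAF-II cells/well; compounds in 11-pnt qHTS; 24 h, 37 C/5% CO2; Caspase-Glo 3/7 added, 15 min RT dark; luminescence read. Doxorubicin control.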
# [6] = HEK293 18hr Apoptosis Induction qHTS against the NCATS CANVASS Library (AID 1347357)
# Procedure, shortened: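 HEK293 cells (500/well, DMEM + 10% FBS) treated with an 11-point series for 18 h at 37 degrees C. Caspase-3/7 activity read by Caspase-Glo luminescence after 15 min at room temperature.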
# [7] = HEK293 24hr Apoptosis Induction qHTS against the NCATS CANVASS Library (AID 1347359)
# Procedure, shortened: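 HEK293 cells (500/well, DMEM + 10% FBS) were exposed to compounds in an 11-point series for 24 hours at 37 degrees C, then caspase-3/7 activity was read by Caspase-Glo DEVD luciferase luminescence after 15 min.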
# [8] = HEK293 12hr Apoptosis Induction qHTS against the NCATS CANVASS Library (AID 1347361)
# Procedure, shortened: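 HEK293 cells (500/well) were exposed to an 11-point qHTS concentration series for 12 hours at 37 degrees C. Caspase-3/7 activity was then read by DEVD-substrate luciferase luminescence after 15 min at room temperature.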
# [9] = target: Luciferin 4-monooxygenase (Photinus pyralis) (UniProt P08659); assay: Firefly luciferase counterscreen qHTS: Assay Interference Panel against the NCATS CANVASS Library (AID 1347363); also: series mostly up to about 57 µM
# Sequence of Luciferin 4-monooxygenase (Photinus pyralis) (P08659 whole entry, looked up): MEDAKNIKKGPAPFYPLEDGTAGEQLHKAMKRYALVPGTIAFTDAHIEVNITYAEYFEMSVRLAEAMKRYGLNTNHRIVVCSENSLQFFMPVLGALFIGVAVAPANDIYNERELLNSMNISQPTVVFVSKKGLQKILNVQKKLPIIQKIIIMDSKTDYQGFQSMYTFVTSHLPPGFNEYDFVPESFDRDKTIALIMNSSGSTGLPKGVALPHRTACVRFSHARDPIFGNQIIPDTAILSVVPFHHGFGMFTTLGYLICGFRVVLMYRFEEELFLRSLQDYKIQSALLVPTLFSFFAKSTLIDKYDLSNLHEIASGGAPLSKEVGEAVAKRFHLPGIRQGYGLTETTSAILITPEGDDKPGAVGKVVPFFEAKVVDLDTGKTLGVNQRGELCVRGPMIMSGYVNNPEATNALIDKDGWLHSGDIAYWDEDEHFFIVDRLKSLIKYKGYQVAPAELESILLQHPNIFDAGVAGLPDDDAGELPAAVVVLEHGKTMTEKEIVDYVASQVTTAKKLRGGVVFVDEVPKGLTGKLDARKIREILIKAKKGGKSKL
# Procedure, shortened: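 Purified P. pyralis luciferase was added to compounds (11-point series) preincubated 15 min at room temperature with substrate containing 0.013 mM D-luciferin and 0.013 mM ATP; luminescence was read after 5 min.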
# [10] = KB-3-1 Cancer Cell Toxicity qHTS against the NCATS CANVASS Library (AID 1347366); also: series mostly up to about 46 µM; nearly all actives have a fitted effect of over 75% in size
# Procedure, shortened: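 KB-3-1 cells (500/well) in DMEM with 10% FBS were exposed to compounds for 72 h at 37C. Viability was read by CellTiter-Glo luminescence.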
# [11] = qHTS for ATAD5 Agonist screened against the NCATS CANVASS Library (AID 1347367);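 also: luciferase reporter driven by ATAD5 which rises upon DNA damage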
# Procedure, shortened: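 Luciferase reporter under ATAD5 control, stably integrated in HEK293T cells (2000/well). Compounds (11 points) incubated 16 h at 37C; viability read first by CellTiter-Fluor, then luminescence reporting ATAD5 activation. MMS positive control.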
# [12] = MCF7 Cancer Cell Toxicity qHTS against the NCATS CANVASS Library (AID 1347369)
# Procedure, shortened: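 MCF7 cells (500/well) were exposed 72 h at 37 °C to compounds in an 11-point series. Viability was read as ATP content by CellTiterGlo luminescence.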
# [13] = qHTS for ATAD5 Antagonist screened against the NCATS CANVASS Library (AID 1347370); also: nearly all actives have a fitted effect of over 65% in size; also: potency is read from the fitted curve at half-maximal effect
# Procedure, shortened: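 HEK293T-ATAD5 luc reporter, 2000 cells/well; 5hr attach; cpd + 10 uM 5-FUrd; 16hr 37C, 5% CO2. Readouts: CellTiter-Fluor fluorescence (1hr), then Amplite luciferase luminescence (30min RT).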
# [14] = J3T Cancer Cell Toxicity qHTS against the NCATS CANVASS Library (AID 1347371)
# Procedure, shortened: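 Dog glioma J3T, 500 cells/well; cpd 11-pt qHTS; 72 hr, 37C/5% CO2; CellTiterGlo ATP luminescence readout.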
# [15] = target: Nuclear receptor subfamily 1 group I member 3 (Homo sapiens) (UniProt Q14994); assay: qHTS for Constitutive Androstane Receptor (CAR) Agonist screened against the NCATS CANVASS Library (AID 1347373);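 also: every well also contained 1.5 µM PK11195 alongside the test compound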
# Sequence of Nuclear receptor subfamily 1 group I member 3 (Homo sapiens) (Q14994 whole entry, looked up): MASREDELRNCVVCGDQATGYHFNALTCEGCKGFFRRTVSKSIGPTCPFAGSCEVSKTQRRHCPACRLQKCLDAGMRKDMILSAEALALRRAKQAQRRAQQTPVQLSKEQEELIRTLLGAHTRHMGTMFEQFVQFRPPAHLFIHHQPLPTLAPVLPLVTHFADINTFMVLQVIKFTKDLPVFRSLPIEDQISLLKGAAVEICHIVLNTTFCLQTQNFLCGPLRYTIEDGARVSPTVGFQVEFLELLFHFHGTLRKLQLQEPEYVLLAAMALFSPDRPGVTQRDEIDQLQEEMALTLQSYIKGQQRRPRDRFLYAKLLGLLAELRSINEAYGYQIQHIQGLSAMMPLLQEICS
# Procedure, shortened: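 Luciferase read-out (ONE-Glo, 30 min RT) of CYP2B6-2.2kb promoter activity in double-stable HepG2-hCAR cells after 24hr compound exposure with 1.5uM PK11195 present; viability measured first by CellTiter-Fluor.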
# [16] = 10-beta competent E. coli microbial cell viability qHTS against the NCATS CANVASS Library (AID 1347376); also: series mostly up to about 46 µM
# Procedure, shortened: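 Luminescence from BacTiter-Glo ATP detection served as the viability read-out; bacteria (0.2 OD) had been incubated overnight at 37C with pin-transferred compounds at 11 concentrations.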
# [17] = qHTS for Inflammasome Signaling Inhibitors: IL-1-beta AlphaLISA screen against the NCATS CANVASS Library (AID 1347379);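 also: human THP-1 cells primed with LPS then triggered with ATP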
# Procedure, shortened: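 THP-1, 1 hr compound pre-incubation, then LPS 250 ng/mL + ATP 1.25 mM (final); 16 hr total with compound; IL-1B AlphaLISA, ex 680/em 615 nm; 11-point qHTS, up to 57.5 uM final.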
# [18] = Inflammasome Signaling qHTS Counterscreen: IL-1-beta AlphaLISA counterscreen against the NCATS CANVASS Library (AID 1347381);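 also: cell-free check with purified IL-1β in medium and no THP-1 cells; series mostly up to about 57 µM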
# Procedure, shortened: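 Here, no cellular stimulation occurs; compounds in an 11-point series meet 4 pg purified IL-1-beta directly. Bead-based AlphaLISA detection follows (1 h acceptor/antibody, then 30 min donor, dark, room temperature), with excitation at 680 nm.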
# [19] = Vero-766 cells viability qHTS against the NCATS CANVASS Library: Counterscreen for Zika virus inhibition assay (AID 1347394); also: series mostly up to about 46 µM; nearly all actives have a fitted effect of over 60% in size
# Procedure, shortened: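 Vero 766 cells (1000/well), without Zika virus, were exposed to compounds for 72 h at 37C. Viability was measured by CellTiter Glo luminescence. Media-only wells served as 100% inhibition.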
# [20] = Viability qHTS for inhibitors of the SERCaMP assay screened against the NCATS CANVASS Library (AID 1347400); also: series mostly up to about 92 µM; nearly all actives have a fitted effect of over 70% in size
# Procedure, shortened: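 CellTiter-Glo luminescence readout after 48 h compound exposure (11-pnt qHTS series) of SH-SY5Y-GLuc SERCaMP MJH297 cells seeded at 1000 cells/well; bortezomib positive control.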
Compound,Potency [1],Potency [2],Potency [3],Potency [4],outcome [5],Potency [6],Potency [7],Potency [8],Potency [9],Potency [10],Potency [11],Potency [12],Potency [13],Potency [14],outcome [15],outcome [16],Potency [17],outcome [18],Potency [19],Potency [20]
C[C@@]12CCC[C@@](C)(C(=O)O)[C@H]1C[C@@H](O)[C@]13C[C@H]4C[C@H](O[C@@]4(C)C1)[C@@H]23,31.1 µM (active),inactive,inactive,inactive,inactive,inactive,inactive,inactive,inactive,inactive,inactive,inactive,inactive,inactive,inactive,inactive,inactive,inactive,inactive,inactive
COc1ccc([C@@H]2c3cc(OC)c(OC)cc3C(=O)C(C)C2C)cc1OC (stereo partly drawn),inactive,inactive,inactive,inactive,inactive,inactive,inactive,inactive,inactive,inactive,inactive,inactive,20.9 µM (active),inactive,inactive,inactive,inactive,inactive,inactive,–
C[C@@]12CCC[C@@](C)(C(=O)O)[C@H]1CC[C@]13C[C@H]4C[C@H](O[C@@]4(C)C1)[C@H]32,3.92 µM (active),inactive,inactive,inactive,inactive,inactive,inactive,inactive,inactive,inactive,inactive,inactive,inactive,inactive,inactive,inactive,inactive,inactive,inactive,inactive
COC1C(O)C(OC(N)=O)C(Oc2ccc3c(O)c(NC(=O)c4ccc(O)c(CC=C(C)C)c4)c(=O)oc3c2C)OC1(C)C (stereo not drawn),44 µM (active),inactive,inactive,inactive,inactive,inactive,inactive,inactive,inactive,inactive,inactive,inactive,inactive,inactive,inactive,–,inactive,inactive,inactive,inactive
C[C@@H](CCC[C@]1(C)C(=O)C=C[C@]23C[C@H]4C[C@H](O[C@@]4(C)C2)C31)C(=O)N[C@@H](CO)C(=O)O (stereo partly drawn),inactive,inactive,inactive,inactive,inactive,inactive,inactive,inactive,inactive,inactive,inactive,inactive,inactive,inactive,inactive,inactive,inactive,inactive,inactive,inactive
